In the library only some 6.7% were active in any assay of this set; here they are far more common.
KB-V1 MDR tox: kills drug-selected multidrug resistant KB-V1 cells; Potency, µM (highest dose often 46.1 µM), most hits filed as cytotoxic; KB-V1 MDR cells viability, CellTiter-Glo, 72 h; 400,000 compounds, 3.4% hits; further: on the % scale 0 is the no-effect control and ±100 the full control effect; nearly all actives have a fitted effect of over 60% in size
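Cytotoxicity toward P-gp-expressing KB-V1 cells was determined as loss of CellTiter-Glo luminescence after 72 h at 37 degrees C. Compounds were tested in quantitative HTS format across a concentration range, with curves fitted to normalized data.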
PINK1 modulator: PINK1 expression modulation | 410,000 compounds, 0.2% hits | Potency, µM (series often up to 76.6 µM), without a hit: at the highest dose activation (PINK1 increase), hits mostly activators | PINK1 immunofluorescence, high-content cytometry, 24 h; active means well fitted activation curve with a large enough effect; inconclusive means small, poorly fitted or top-dose-only effect; cell line not stated here; further: % of control where 0% means no effect; nearly all actives have a fitted effect of over 65% in size
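Fluorescence from anti-PINK1 antibody, together with nuclear and cell stains, was scanned on a laser-scanning cytometer. Before staining, stable-line cells were incubated 24 hours with compounds at 5 concentrations; primary antibody 12 h at 10 degrees C.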
MCF10A rereplic: inducers of DNA re-replication in MCF 10A breast cells; MCF 10A DNA re-replication, Hoechst nuclear intensity, 48 h; Potency, µM (titrated, usually from 46.1 µM), for inactives: at the top dose activity, positive = re-replication, usual class: activators; 350,000 compounds, 2.9% hits; AID 624296; further: % of control where 0% means no effect; nearly all actives have a fitted effect of over 50% in size
SW480 rereplic: DNA re-replication induction in SW480 cells. Potency, µM (top dose mostly 46.1 µM), for the others: at the highest dose re-replication activation, most hits filed as activators. SW480 DNA re-replication, Hoechst DNA content imaging, 48 h. 340,000 compounds, 1.8% hits; further: % of control where 0% means no effect; nearly all actives have a fitted effect of over 55% in size
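Hoechst fluorescence of nuclei (405 nm excitation, 500-530 nm emission) measured by plate-scanning imager after 48 hr compound exposure at 37 C; re-replication scored as increased number of nuclei with elevated intensity.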
KB-3-1 tox: kills parental KB-3-1 adenocarcinoma cells. KB-3-1 viability, CellTiter-Glo ATP luminescence, 72 h. Potency, µM (doses to about 46.1 µM), actives largely listed as cytotoxic. 400,000 compounds, 1.4% hits; further: on the % scale 0 is the no-effect control and ±100 the full control effect; nearly all actives have a fitted effect of over 60% in size
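Cytotoxicity in the drug-sensitive parental line KB-3-1 was scored as loss of CellTiter-Glo luminescence following 72 h incubation with compound. Values come from curve fitting of normalized concentration-response data.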
* hit, by the source's call; i = inactive; ? = inconclusive; . = no result shown; ! = not confirmed by another sample; [ ] = dose if it differs, or a comment. Unless noted, the call rests on the fitted dose curve; in most records, active means well fitted curve in the direction sought with a large enough effect; inconclusive means small, poorly fitted or top-dose-only effect, or another doubt; inactive means no such curve, though single readings can be large; an effect the other way counts as inactive or inconclusive. Potency means the concentration at half of the fitted maximal effect.

SMILES	KB-V1 MDR tox	PINK1 modulator	MCF10A rereplic	SW480 rereplic	KB-3-1 tox
Nc1c(C(=O)Nc2ccc(Br)cc2F)sc2nc3c(cc12)N1CCC3CC1	?	-0.8%	.	.	?
CCc1ccc(OCC(=O)N2CCN(CCc3ccccn3)CC2)cc1	i	1.1%	.	.	i
CCC(CO)Nc1ccc([N+](=O)[O-])c2cccnc12 (stereo unspecified)	18.4µM*	-3.2%	0.6%	-10.7%	?
Cc1c(NS(=O)(=O)c2ccccc2)ccc([N+](=O)[O-])c1Cl	?	15.8µM*	20.6µM*	2.9%	?
C=CC[C@@H](CC/C=C/C=C/CC/C=C\[C@@H]1CSC([C@@H]2C[C@@H]2C)=N1)OC	i	-0.2%	0.731µM*	1.16µM*	i
Cc1ccc(N=Nc2cc(C)ccc2N)cc1	i	11.4%	?	6.6%	i
O=C1CC(N2CCN(c3ccccc3)CC2)C(=O)N1CCc1ccccc1 (stereo unspecified)	?	0.9%[38.3 µM]	?	-2.7%	i
CCC1(O)C(=O)OCc2c1cc1n(c2=O)Cc2cc3c(N)cccc3nc2-1 (stereo unspecified)	1.46µM*	-6.5%	-10.0%	?	0.206µM*
CCCCCn1c(=O)c(C(=O)Nc2ccccn2)c(O)c2ccccc21	6.51µM*	1.8%	-4.1%	2.9%	i
CCN(CC)P(=S)(c1c(C)nc2ccccn12)c1c(C)nc2ccccn12	i	-0.3%	65.1%	10.3µM*	?
COc1cc(/C=C2\C(=O)NC(=O)N(c3ccccc3)C2=O)cc(OC)c1OC	i	-0.4%	-5.9%	-0.7%	i
O=[N+]([O-])c1cccc(CN2CCN(Cc3ccc(Br)cc3)CC2)c1	i	5.9%	9.2µM*	-15.0%	?
CCCC(C)C1(CC)C(=O)NC(=S)NC1=O (stereo unspecified)	.	.	-1.5%	1.0%	.
CC(=O)c1cn(Cc2ccc(C#N)cc2)c2ccccc12	i	6.5%	9.0%	7.31µM*	i
COc1ccc(OC)c(-n2c(O)c(C=Nc3c(C)n(C)n(-c4ccccc4)c3=O)c(=O)[nH]c2=O)c1	i	0.0%	?	?	i
O=C(CCn1c(=O)oc2ccccc21)N1CCN(c2ccccc2Cl)CC1	4.11µM*	0.6%	9.2µM*	?	6.51µM*
CNS(=O)(=O)c1ccc(N=Cc2c(O)n(-c3cccc(C)c3)c(=O)[nH]c2=O)cc1	i	-0.5%	-17.3%	-23.5%	i
CCCCn1c(=O)c(C(=O)Nc2ccccn2)c(O)c2ccccc21	i	1.0%	5.9%	-42.6%	10.3µM*
O=C(Nc1ccc2c(c1)OCO2)c1cccn(Cc2ccc(F)cc2)c1=O	i	1.9%	.	.	i
O=C1NC(=O)N(c2ccccc2F)C(=O)/C1=C/c1cn(CC(=O)N2CCOCC2)c2ccccc12	i	6.6%	20.6µM*	6.2%	i
COc1cc2c(c(OC)c1OC)-c1ccc(O)c(=O)cc1[C@@H](NC(C)=O)CC2	?	9.1%	16.4µM*	18.4µM*	?
Cc1c(N=Cc2c(O)n(Cc3ccccc3)c(=O)[nH]c2=O)c(=O)n(-c2ccccc2)n1C	i	0.5%	-8.3%	29.1µM*	i
CCN(CCNc1ccc([N+](=O)[O-])c2cccnc12)S(=O)(=O)c1ccccc1	i	39.8µM*	10.4%	-8.6%	i
CCOC(=O)[C@]12Cc3cc(Cl)ccc3[C@H]1N(C(C)C)C(=O)c1ccccc12	5.17µM*	10.2%	.	.	2.59µM*
Cc1ccccc1C(O)(Cc1ccccc1)C1CN2CCC1CC2 (stereo unspecified)	?	1.7%	3.8%	-7.8%[9.22 µM]	10µM*
SMILES	KB-V1 MDR tox	PINK1 modulator	MCF10A rereplic	SW480 rereplic	KB-3-1 tox
O=C1NC(=O)N(c2ccccc2)C(=O)/C1=C\c1ccc([N+](=O)[O-])s1	i	3.3%	?	20.6µM*	i
COc1ccc(CN2Cc3cnnn3-c3ccccc3C2C#N)cc1 (stereo unspecified)	?	-1.5%	3.26µM*	?	i
COc1cc2c(c(OC)c1OC)-c1ccc(O)cc1[C@@H](NC(C)=O)CC2	i	7.8%	?	?	0.0164µM*
COc1ccc2[nH]c(C)c(CCNCc3cc(OC)c(OC)c(OC)c3)c2c1	?	1.1%	12.2%	-11.4%	i
Cc1ccccc1-n1c(O)c(C=Nc2ccc(N(C)C)cc2)c(=O)[nH]c1=O	2.31µM*	-2.6%	15.1%	?	i
CN(C)C(=O)Oc1ccc(OCc2nc3ccccc3[nH]2)cc1	11.6µM*	2.5%	8.0%	0.3%	?
CCOC(=O)c1sc(/N=C/c2c(O)n(-c3cccc(C)c3)c(=O)[nH]c2=O)c(C#N)c1C	20.6µM*	-0.8%	?	1.8%	i
CCCCn1c(=O)c(C(=O)Nc2ccc(C)cn2)c(O)c2ccccc21	?	0.4%	-2.4%	-3.2%	i
COc1ccccc1NC(=O)COC(=O)c1cn(C)c2ccccc12	9.2µM*	4.4%	8.7%	-5.1%	i
CCn1c(=O)oc2cc(NC(=O)CCl)ccc21	?	0.6%	?	?	?
COc1ccc(OC)c(N=Cc2c(O)n(Cc3ccccc3)c(=S)[nH]c2=O)c1	i	35.5µM*	?	29.1µM*	i
CN(C)C(=S)SSC(=S)N(C)C	i	-0.9%	21.1µM*!	1.33µM*	i
Cc1c(P(=S)(c2ccccc2)c2ccccc2)[n+]2ccccc2n1CCc1ccccc1	i	25.1µM*	.	.	13µM*
COc1cc2c3c(c1OC)-c1cc(O)ccc1CC3NCC2 (stereo unspecified)	i	0.6%	0.8%	-0.3%	i
CCN1C(=O)NC(=O)/C(=C\c2cn(CC(=O)N3CCCC3)c3ccccc23)C1=O	i	1.4%	0.3%	10.4%	i
CCN(CC)S(=O)(=O)c1ccc(C(=O)O)cc1	i	0.0%	0.8%	?	i
C=CCc1cc(C=C2C(=O)NC(=O)NC2=O)cc(OC)c1OCc1ccc(C(=O)O)cc1	i	3.6%	?	-33.9%	i
CC1=Nc2ccccc2/C1=C/c1c(O)n(C)c(=O)[nH]c1=O	i	3.6%	1.7%	-1.6%	i
C[C@]12C=CC(=O)C=C1CC[C@@H]1[C@@H]2CC[C@@]2(C)[C@H]1CC[C@]2(C)O	.	.	15.5%	0.0%	.
c1ccc(C2c3ccccc3-n3nncc3CN2CC2CCCCC2)cc1 (stereo unspecified)	?	14.8%	?	13.3%[9.22 µM]	i
COC(=O)[C@]12OC[C@]34C([C@@H](O)[C@@H]1O)[C@]1(C)CC(=O)C(O)=C(C)[C@@H]1C[C@H]3OC(=O)[C@H](O)[C@@H]24 (stereo partly specified)	i	1.5%	14.6µM*	-63.9%	?
C[C@H]1C=CC(=O)O[C@H]1c1ccccc1	?	4.3%	?	-7.0%[9.22 µM]	20.6µM*
